Experiments:
Assay in all cases: DAPPL (digital affinity profiling via proximity ligation, sequencing); 10 mM Tris-HCl pH 7.5, 50 mM NaCl, 1 mM DTT, 4% glycerol, room temperature, 30 min; GST-TFs on glutathione beads, 16-mer random dsDNA library, 0.1% formaldehyde crosslink after washing; high values mean tight binding
Conditions in all cases: protein: recombinant; tags: N-terminal GST; dsDNA, one strand shown
ERF = target: T1, ERF (Homo sapiens, UniProt P50548 1-548)
T1 sequence: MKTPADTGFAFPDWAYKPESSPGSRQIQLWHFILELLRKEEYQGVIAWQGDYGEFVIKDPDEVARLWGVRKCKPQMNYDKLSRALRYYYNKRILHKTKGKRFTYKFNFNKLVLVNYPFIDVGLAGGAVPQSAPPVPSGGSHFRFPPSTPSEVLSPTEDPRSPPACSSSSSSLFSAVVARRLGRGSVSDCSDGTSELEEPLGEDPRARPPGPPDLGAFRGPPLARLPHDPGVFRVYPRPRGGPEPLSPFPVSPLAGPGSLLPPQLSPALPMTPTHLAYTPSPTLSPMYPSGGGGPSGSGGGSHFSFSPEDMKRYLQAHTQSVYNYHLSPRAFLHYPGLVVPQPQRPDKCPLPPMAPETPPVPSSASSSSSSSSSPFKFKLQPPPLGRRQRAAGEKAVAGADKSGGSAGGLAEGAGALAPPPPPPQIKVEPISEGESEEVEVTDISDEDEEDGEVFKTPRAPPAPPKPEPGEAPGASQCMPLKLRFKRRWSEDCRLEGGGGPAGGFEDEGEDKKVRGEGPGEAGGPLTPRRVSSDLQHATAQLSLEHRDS
Outline: (§1)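 Binding signal is given per hexamer as its read frequency for a factor divided by its frequency in the tag-only sample. GST-fused human transcription factors were expressed in yeast, captured on glutathione beads, barcoded with DNA and pooled with that sample, then incubated with 200 nmole of a 16-mer random double-stranded DNA library in Tris/NaCl/DTT/glycerol buffer for 30 min at room temperature. The pools were then washed, crosslinked, proximity-ligated, amplified by PCR and sequenced on an Illumina NextSeq500.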

ETV3L = target: T2, ETV3L (Homo sapiens, UniProt Q6ZN32 1-361)
T2 sequence: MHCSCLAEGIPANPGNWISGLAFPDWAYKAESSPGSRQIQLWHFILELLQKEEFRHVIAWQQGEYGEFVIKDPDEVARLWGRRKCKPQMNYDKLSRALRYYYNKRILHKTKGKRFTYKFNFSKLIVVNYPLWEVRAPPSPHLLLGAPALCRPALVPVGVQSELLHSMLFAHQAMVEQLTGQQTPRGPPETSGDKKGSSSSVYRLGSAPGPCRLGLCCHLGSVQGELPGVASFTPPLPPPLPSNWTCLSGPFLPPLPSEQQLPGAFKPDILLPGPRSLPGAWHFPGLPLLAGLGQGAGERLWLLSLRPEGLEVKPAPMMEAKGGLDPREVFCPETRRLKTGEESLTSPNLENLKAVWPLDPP
Outline: as §1

ETS2 = target: T3, ETS2 (Homo sapiens, UniProt P15036 1-469)
T3 sequence: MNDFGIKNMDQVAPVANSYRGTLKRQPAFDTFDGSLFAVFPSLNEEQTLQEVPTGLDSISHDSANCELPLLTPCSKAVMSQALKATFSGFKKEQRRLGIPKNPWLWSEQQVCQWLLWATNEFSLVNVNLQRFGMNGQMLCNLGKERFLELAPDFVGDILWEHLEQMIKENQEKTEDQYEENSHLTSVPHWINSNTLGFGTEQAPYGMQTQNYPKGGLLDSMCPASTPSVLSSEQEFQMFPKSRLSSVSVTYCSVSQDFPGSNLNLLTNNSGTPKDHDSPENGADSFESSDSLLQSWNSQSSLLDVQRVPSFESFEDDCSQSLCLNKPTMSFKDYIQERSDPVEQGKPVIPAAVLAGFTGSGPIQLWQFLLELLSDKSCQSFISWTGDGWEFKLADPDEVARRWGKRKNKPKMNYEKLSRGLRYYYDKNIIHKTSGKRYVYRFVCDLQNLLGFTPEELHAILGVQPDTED
Outline: as §1

SPDEF = target: T4, SPDEF (Homo sapiens, UniProt O95238 1-335)
T4 sequence: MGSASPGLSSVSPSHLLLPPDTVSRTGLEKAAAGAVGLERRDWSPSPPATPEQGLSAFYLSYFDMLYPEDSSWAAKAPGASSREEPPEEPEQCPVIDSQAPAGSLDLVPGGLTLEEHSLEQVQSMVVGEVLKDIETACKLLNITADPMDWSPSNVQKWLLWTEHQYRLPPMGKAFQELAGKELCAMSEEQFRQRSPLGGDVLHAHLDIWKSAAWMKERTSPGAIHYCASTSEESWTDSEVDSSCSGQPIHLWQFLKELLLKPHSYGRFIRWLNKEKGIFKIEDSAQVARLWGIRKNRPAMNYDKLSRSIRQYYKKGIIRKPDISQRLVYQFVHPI
Outline: as §1

ETV7 = target: T5, ETV7 (Homo sapiens, UniProt Q9Y603 1-341)
T5 sequence: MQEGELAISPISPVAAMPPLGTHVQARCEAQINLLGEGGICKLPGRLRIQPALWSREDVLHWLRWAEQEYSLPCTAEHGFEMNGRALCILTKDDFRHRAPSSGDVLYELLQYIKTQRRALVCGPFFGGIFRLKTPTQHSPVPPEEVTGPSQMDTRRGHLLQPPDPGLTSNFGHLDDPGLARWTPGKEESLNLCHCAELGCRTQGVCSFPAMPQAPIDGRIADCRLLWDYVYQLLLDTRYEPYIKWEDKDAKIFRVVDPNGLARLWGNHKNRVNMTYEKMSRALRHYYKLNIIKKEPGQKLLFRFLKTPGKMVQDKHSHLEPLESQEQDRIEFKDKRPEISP
Outline: as §1

ELF5 = target: T6, ELF5 (Homo sapiens, UniProt Q9UKW6-2 1-255)
T6 sequence: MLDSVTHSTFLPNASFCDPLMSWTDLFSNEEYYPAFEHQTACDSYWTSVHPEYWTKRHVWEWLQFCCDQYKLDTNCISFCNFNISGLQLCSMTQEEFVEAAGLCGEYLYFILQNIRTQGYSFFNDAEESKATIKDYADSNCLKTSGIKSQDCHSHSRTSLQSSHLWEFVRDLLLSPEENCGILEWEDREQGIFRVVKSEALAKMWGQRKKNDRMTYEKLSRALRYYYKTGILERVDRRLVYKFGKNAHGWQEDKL
Outline: as §1

ETV3 = target: T7, ETV3 (Homo sapiens, UniProt P41162-2 1-143)
T7 sequence: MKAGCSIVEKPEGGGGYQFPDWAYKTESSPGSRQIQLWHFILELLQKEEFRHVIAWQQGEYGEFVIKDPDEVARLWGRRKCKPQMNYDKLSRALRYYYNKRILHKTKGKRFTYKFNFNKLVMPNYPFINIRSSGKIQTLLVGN
Outline: as §1

ETV6 = ETV6 (Homo sapiens, UniProt P41212 1-452)
Outline: as §1

Sequence of ETV6 (P41212 whole entry): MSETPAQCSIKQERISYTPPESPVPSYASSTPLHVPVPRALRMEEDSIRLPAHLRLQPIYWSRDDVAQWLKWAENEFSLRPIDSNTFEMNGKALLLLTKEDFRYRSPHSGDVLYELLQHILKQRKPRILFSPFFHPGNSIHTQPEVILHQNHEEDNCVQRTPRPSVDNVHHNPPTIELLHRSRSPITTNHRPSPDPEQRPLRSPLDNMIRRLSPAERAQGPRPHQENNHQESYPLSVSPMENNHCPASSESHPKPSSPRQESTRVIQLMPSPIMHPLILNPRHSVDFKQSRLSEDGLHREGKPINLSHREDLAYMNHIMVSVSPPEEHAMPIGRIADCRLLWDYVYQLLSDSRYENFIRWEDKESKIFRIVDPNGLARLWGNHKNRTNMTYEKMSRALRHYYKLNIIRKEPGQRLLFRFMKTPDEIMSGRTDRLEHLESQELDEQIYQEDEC

Sequence	binding signal (ERF)	binding signal (ETV3L)	binding signal (ETS2)	binding signal (SPDEF)	binding signal (ETV7)	binding signal (ELF5)	binding signal (ETV3)	binding signal (ETV6)
GTTTTC	1.34 fold enrichment (6-mer frequency, TF over GST control)	1.27 fold enrichment (6-mer frequency, TF over GST control)	1.16 fold enrichment (6-mer frequency, TF over GST control)	1.08 fold enrichment (6-mer frequency, TF over GST control)	1.36 fold enrichment (6-mer frequency, TF over GST control)	1.31 fold enrichment (6-mer frequency, TF over GST control)	1.29 fold enrichment (6-mer frequency, TF over GST control)	1.23 fold enrichment (6-mer frequency, TF over GST control)
CCTTCA	1.42 fold enrichment (6-mer frequency, TF over GST control)	1.21 fold enrichment (6-mer frequency, TF over GST control)	1.38 fold enrichment (6-mer frequency, TF over GST control)	1.48 fold enrichment (6-mer frequency, TF over GST control)	1.26 fold enrichment (6-mer frequency, TF over GST control)	1.56 fold enrichment (6-mer frequency, TF over GST control)	1.46 fold enrichment (6-mer frequency, TF over GST control)	1.5 fold enrichment (6-mer frequency, TF over GST control)
CCGCGT	1.08 fold enrichment (6-mer frequency, TF over GST control)	1.11 fold enrichment (6-mer frequency, TF over GST control)	1.13 fold enrichment (6-mer frequency, TF over GST control)	1.12 fold enrichment (6-mer frequency, TF over GST control)	1.21 fold enrichment (6-mer frequency, TF over GST control)	1.27 fold enrichment (6-mer frequency, TF over GST control)	1.13 fold enrichment (6-mer frequency, TF over GST control)	1.16 fold enrichment (6-mer frequency, TF over GST control)
CCCTGG	1.24 fold enrichment (6-mer frequency, TF over GST control)	1.16 fold enrichment (6-mer frequency, TF over GST control)	1.06 fold enrichment (6-mer frequency, TF over GST control)	1.02 fold enrichment (6-mer frequency, TF over GST control)	1.26 fold enrichment (6-mer frequency, TF over GST control)	1.06 fold enrichment (6-mer frequency, TF over GST control)	1.13 fold enrichment (6-mer frequency, TF over GST control)	1.05 fold enrichment (6-mer frequency, TF over GST control)
CCTGTA	1.24 fold enrichment (6-mer frequency, TF over GST control)	1.22 fold enrichment (6-mer frequency, TF over GST control)	1.15 fold enrichment (6-mer frequency, TF over GST control)	1.36 fold enrichment (6-mer frequency, TF over GST control)	1.21 fold enrichment (6-mer frequency, TF over GST control)	1.43 fold enrichment (6-mer frequency, TF over GST control)	1.35 fold enrichment (6-mer frequency, TF over GST control)	1.18 fold enrichment (6-mer frequency, TF over GST control)
CTTGGC	1.35 fold enrichment (6-mer frequency, TF over GST control)	1.15 fold enrichment (6-mer frequency, TF over GST control)	1.03 fold enrichment (6-mer frequency, TF over GST control)	1.14 fold enrichment (6-mer frequency, TF over GST control)	1.24 fold enrichment (6-mer frequency, TF over GST control)	1.12 fold enrichment (6-mer frequency, TF over GST control)	1.12 fold enrichment (6-mer frequency, TF over GST control)	1.1 fold enrichment (6-mer frequency, TF over GST control)
ACCCGC	1.27 fold enrichment (6-mer frequency, TF over GST control)	1.34 fold enrichment (6-mer frequency, TF over GST control)	1.15 fold enrichment (6-mer frequency, TF over GST control)	1.16 fold enrichment (6-mer frequency, TF over GST control)	1.18 fold enrichment (6-mer frequency, TF over GST control)	1.25 fold enrichment (6-mer frequency, TF over GST control)	1.28 fold enrichment (6-mer frequency, TF over GST control)	1.32 fold enrichment (6-mer frequency, TF over GST control)
CCCCTT	1.53 fold enrichment (6-mer frequency, TF over GST control)	1.47 fold enrichment (6-mer frequency, TF over GST control)	1.51 fold enrichment (6-mer frequency, TF over GST control)	1.5 fold enrichment (6-mer frequency, TF over GST control)	1.56 fold enrichment (6-mer frequency, TF over GST control)	1.64 fold enrichment (6-mer frequency, TF over GST control)	1.51 fold enrichment (6-mer frequency, TF over GST control)	1.51 fold enrichment (6-mer frequency, TF over GST control)

From publication PMC7862700, “An all-to-all approach to the identification of sequence-specific readers for epigenetic DNA modifications on cytosine”
